From PubChem
D1 antag = Antagonist of Human D 1 Dopamine Receptor: qHTS; D(1A) dopamine receptor (Homo sapiens), P21728; HEK293 TREx D1 cells, calcium flux, dopamine EC80; active compounds read low; activity change, negative = inhibition, % at 10 µM; actives 3.2% (n = 360,000); AID 504652, 2011; in the data active means activity change below about -30%; further: on the % scale 0 is the no-effect control and ±100 the full control effect
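Using tetracycline-induced force-coupled D1 Hek293 cells and a calcium dye, signals were followed for 180 s after compound, then for 180 s after EC80 dopamine, to detect inhibitors.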
Epigenetic derep = Quantitative High-Throughput Screen for Regulators of Epigenetic Control. murine LDR cells, GFP reporter derepression, 30 h. Potency, µM (titrated, usually from 53.9 µM), for inactives: at the top dose GFP activation, hits mostly activators. actives 0.2% (n = 280,000); active means well fitted activation curve with a large enough effect; inconclusive means small, poorly fitted or top-dose-only effect; further: potency means the concentration at half of the fitted maximal effect; % of control where 0% means no effect; nearly all actives have a fitted effect of over 60% in size
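In this reporter-derepression format, murine cells bearing a silenced integrated CMV-GFP locus incubate with test compound (30 h, 37 C), then are washed and imaged; fluorescent objects of 20–120 um count as induced cells.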
D1 ag = Allosteric Agonists of the Human D1 Dopamine Receptor: qHTS. HEK293 T-REx D1 cells, calcium flux, agonist mode. D(1A) dopamine receptor (Homo sapiens), P21728. actives 1% (n = 360,000). AID 504660, 2011. activation, % at 2 µM; further: 0% is about no effect
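Agonism was scored from calcium flux recorded over 180 s (1 read/s) after pintool compound addition, following a 10-cycle baseline. Cells were inducible force-coupled HEK293 TREx D1, plated overnight at 30 C and loaded with no-wash calcium dye.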
TRHR PAM = qHTS for Small Molecule Agonists and Allosteric Enhancers of Human TRH Receptor: Primary Screen for Enhancers. Thyrotropin-releasing hormone receptor (Homo sapiens), P34981. TRHR cells, fluo-8 calcium fluorescence, EC20 TRH enhancement. enhancement, % at 2 µM. actives 0.66% (n = 360,000). AID 493056, 2011; in the data active means enhancement above about 30%; further: 0% is about no effect
Target sequence (P34981 whole entry, looked up): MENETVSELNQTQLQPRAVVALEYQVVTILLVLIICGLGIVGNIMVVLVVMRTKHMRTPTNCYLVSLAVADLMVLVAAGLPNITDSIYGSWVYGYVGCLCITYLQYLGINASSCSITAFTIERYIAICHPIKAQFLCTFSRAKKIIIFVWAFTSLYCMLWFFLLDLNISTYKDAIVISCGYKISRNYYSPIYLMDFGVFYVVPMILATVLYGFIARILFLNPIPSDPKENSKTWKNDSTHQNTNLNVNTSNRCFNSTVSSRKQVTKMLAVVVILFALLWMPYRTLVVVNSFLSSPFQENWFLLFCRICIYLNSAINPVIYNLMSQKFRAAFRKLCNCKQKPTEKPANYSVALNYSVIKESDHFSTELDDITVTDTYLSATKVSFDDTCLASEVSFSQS
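Enhancer read-out: after compound pinning and an initial kinetic agonist-mode read, an EC20 of TRH (10 nM final) was injected and fluo-8 calcium signal (Ex 480/Em 530) followed at 1 s/cycle for 100 cycles in TRHR-expressing cells.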
TRHR ag = qHTS for Small Molecule Agonists and Allosteric Enhancers of Human TRH Receptor: Primary Screen for Agonists. activation, % at 2 µM. TRHR cells, calcium flux fluo-8, FDSS agonist mode. AID 493084, 2011. actives 0.18% (n = 360,000). Thyrotropin-releasing hormone receptor (Homo sapiens), P34981; further: 0% is about no effect
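Steps: seed TRHR cells overnight; add fluo-8 no-wash Ca dye, RT 30 min–1.5 h; record 10 s baseline; pin-transfer compounds; monitor fluorescence 1 cycle/s for the agonist window. Calcium increases flag candidate agonists.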
D1 potentiator = Potentiators of Human D1 Dopamine Receptor: qHTS | actives 0.036% (n = 360,000) | potentiation, % at 10 µM | D(1A) dopamine receptor (Homo sapiens), P21728 | HEK293 TREx D1 cells, calcium flux, dopamine EC20 potentiation; in the data active means potentiation above about 30%; further: 0% is about no effect
* marks the source's active call; other numbers are inactive results; ? = inconclusive; . = no result shown; [ ] = dose if it differs, or a comment. The list is not random: actives were taken first. Their share in the collection is about 4.6%. Unless noted, no stated cut-off is given here; in the data, active means activation above about 30%; inactive means the rest.

SMILES | D1 antag | Epigenetic derep | D1 ag | TRHR PAM | TRHR ag | D1 potentiator
COc1ccc(/C=C/c2ccncc2)cc1 | -33.8* | 3.3% | 1.5 | 0.9 | -0.7 | -9.2
COc1ccc(-c2nc(CN3CCC(C(=O)NCc4ccc(C)cc4)CC3)c(C)o2)cc1OC | -31.0* | -1.1% | 0.4 | -3.5 | 0.1 | -5.7
Cc1ccc(CNC(=O)c2cc(NS(=O)(=O)c3ccc(C)cc3)ccn2)cc1 | -31.7* | 2.1% | -0.6 | 2.7 | -0.4 | 3.0
COc1ccc(CNC(=O)c2cc3cccc4c3n2CC(C)S4)cc1 (centres undefined) | -5.2 | 1.4% | 2.3 | -4.0 | 0.3 | -0.5
CCCCCCc1cc2cc(S(=O)(=O)c3ccc(Cl)cc3)c(=O)oc2cc1O | -5.5 | 0.2% | 32.4* | -7.5 | 12.3 | -1.6
COc1cc2c(C(=O)N3CCN(c4ccc(F)cc4)CC3)cn(CC(C)C)c(=O)c2cc1OC | -15.2 | -1.8% | -1.0 | 2.8 | 0.7 | -0.7
CC[n+]1c(/C=C/C=C/N(C(C)=O)c2ccccc2)sc2cc(OC)ccc21 | -6.5 | ? | 56.3* | 3.1 | 23.3 | -7.0
CC(C)COc1ccc(C(=O)Nc2onc3c2CCCC3)cc1 | -44.9* | 1.9% | 9.5 | -2.2 | -1.0 | -0.6
COc1ccc(OC)c(/C=C/C(=O)OCC(=O)Nc2ccc(Cl)c(S(=O)(=O)N(C)C)c2)c1 | -34.6* | -0.1% | 7.4 | 0.0 | -0.4 | 3.1
COc1ccc(C(=O)NNC(=O)C(=O)NCc2ccccc2)cc1 | -48.2* | 0.6% | 0.8 | 4.4 | -0.6 | -3.2
CCSC1=N/C(=C/c2ccsc2)C(=O)N1c1ccccc1 | -72.0* | 0.0% | 5.2 | -2.1 | 0.3 | -11.5
N#Cc1ccc(CSCC(=O)O)cc1 | 4.2 | -5.4% | 0.6 | 14.0 | 0.8 | -6.7
CN(C)CCN(Cc1ccco1)C(=O)c1oc2ccccc2c1NC(=O)c1ccccc1 | -42.1* | -0.2% | 9.5 | -3.9 | 1.5 | -4.6
CC(=O)OC[C@@H]1O[C@@H](O/N=C2/C[C@@H](O)[C@@H](O)[C@@H]3[C@H]4C(=O)N(c5ccc(F)cc5F)C(=O)[C@@H]4CC[C@H]23)[C@H](OC(C)=O)[C@H](OC(C)=O)[C@@H]1OC(C)=O | . | 1.1%[10.1 µM] | . | . | . | .
Cn1nnnc1Sc1ncnc2scc(-c3ccc4c(=O)ccoc4c3)c12 | 21.6 | . | 0.6 | 1.2 | 0.5 | 8.1
O=C(Cn1c2ccccc2c2nc3n(c(=O)c21)CCS3)Nc1ccccc1C(F)(F)F | -1.1 | 3.7% | 5.3 | 6.6 | -0.3 | -3.5
CN(Cc1ccccc1)C1CCCN(C(=O)c2ccc(Cl)s2)C1 (centres undefined) | -31.2* | . | 1.9 | 0.9 | -0.2 | -9.2
O=S(=O)(c1ccc(F)cc1)N(Cc1nc(-c2ccc(Cl)cc2)no1)C1CCCCC1 | -6.5 | -1.9% | 9.7 | -0.1 | 1.3 | -3.5
O=C(CN1C(=O)C2CCCCN2c2ccc(C(=O)N3CCCC3)cc21)NCc1ccc(F)cc1 (centres undefined) | 12.7 | -1.7% | 0.8 | 3.8 | -0.6 | 3.8
Cc1cccc(-c2ccc3ncnc(NCc4cccc(F)c4)c3c2)c1 | -27.2 | . | -0.2 | -1.4 | -0.8 | 4.1
COc1ccccc1CCNC(=O)CCCn1c(=O)c2cccn2c2cccnc21 | -7.9 | -2.9% | -1.9 | 0.9 | -1.3 | -1.9
COc1ccccc1NC(=O)C1CCCN(S(=O)(=O)c2ccccc2)C1 (centres undefined) | -30.9* | . | 4.4 | 1.6 | 0.4 | 3.5
O=C(c1ccc(F)cc1F)N1CCC(c2nc(-c3ccc(S(=O)(=O)N4CCCC4)cc3)no2)CC1 | -5.7 | 3.6% | 0.4 | 0.2 | 0.4 | -0.3
COc1cccc(-c2nc(CS(=O)(=O)CC(=O)Nc3c(C)cc(C)cc3C)c(C)o2)c1 | -4.9 | 0.5% | 3.1 | -10.1 | 1.2 | -4.2
COc1cc2c3nnc(-c4ccc(F)cc4)c-3cn(Cc3ccc(F)cc3)c2cc1OC | -36.8* | ? | 2.2 | -3.2 | -0.4 | -10.3
CCn1c(N2CCN(C(=O)NC3CCCCC3)CC2)nc2ccccc21 | 1.8 | -1.0% | -1.1 | -7.1 | 0.1 | -1.4
COc1ccc2c(c1)CCCN2C(N)=Nc1ccc(Cl)cc1 | -44.1* | -1.1% | 48.6* | -9.2 | 13.6 | -10.1
